Experimental data as given in publication PMC5540273 (PLoS ONE, 2017).

Test system: CDKL2
Conditions: concentration: 1 μM, replicates: in singlicate; n = 1
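Also: KINOMEscan kinase panel screen.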

SMILES | %Inh [%]
Cn1ccc2ncnc(Oc3ccc(NC(=O)Nc4ccccc4)cc3)c21 | 2
Cc1csc(-c2nc(Nc3ccncc3)c3ccccc3n2)n1 [GW869640] | 1
O=c1cc(N2CCOCC2)nc2n(Cc3cccc(Cl)c3Cl)ccn12 [GSK2286295] | 7
COc1cc2ncnc(Nc3ccc4nc(-c5ccccc5)[nH]c4c3)c2cc1OC.Cl [GW282450] | 7
CCCc1ccc(S(=O)(=O)NC2CCN(c3ccnc(Nc4ccc(F)cc4)n3)C2)cc1 (stereo not drawn) [GSK1379715] | 38
COc1cc2nccc(Nc3ccc(NC(=O)c4ccc(C)cc4)c(O)c3)c2cc1OC.Cl [GW440132] | 13
CCn1c(-c2cccnc2O)nc2cnccc21 [SB-736715] | 0
O=C(Nc1n[nH]c2cc(-c3cccc(F)c3F)ccc12)C1CC1 [SB-733894] | 95
Cc1c(O)cccc1Nc1ccnc2ccc(C(F)(F)F)cc12.Cl [GW466413] | 5
COc1ccccc1-c1ccc2c(NC(=O)C3CC3)n[nH]c2n1 [SB-711239] | 23
COC(=O)c1c(-c2ccccc2)c2cc(C(=O)O)ccc2c(=O)n1Cc1ccccc1 | 6
Cc1ccc(NC(=O)Nc2cc(C(C)(C)C)nn2-c2ccccc2)cc1 [GSK1014915] | 13
Cc1cc(NCC(c2ccccc2)c2ccccc2)nc(NCc2ccc(C(F)(F)F)cc2)n1 [GW497681] | 12
Cc1cccc(-c2nc(-c3ccc(S(C)(=O)=O)cc3)sc2-c2ccnc(NCCc3ccccc3)c2)c1 | 13
O=C(Nc1ccccc1)Nc1cccc(Oc2ccc3nccn3n2)c1 | 4
COc1cccc(-c2cc(-c3c[nH]nc3-c3ccccn3)ccn2)c1 [GW680338] | 0
CN(C)CCN(C)C(=O)c1cc(-c2ccncc2)c(-c2ccc(Cl)c(O)c2)o1.Cl.Cl [SB-710397] | 20
COc1cc(Nc2nccc(N3CCC(NC(=O)Nc4cc(C)ccc4C)C3)n2)cc(OC)c1OC (stereo not drawn) [GSK1379762] | 41
Fc1cc(Cl)ccc1Nc1ccnc2cc(-c3ccc(CN4CCCCC4)o3)ccc12 [GW560116] | 2
Cc1cccc(-c2nc(Nc3cccc(C(N)=O)c3)c3ccccc3n2)n1 [GW876019] | 13
Clc1cc(Cl)cc(Nc2ccnc(Nc3cc(Cl)cc(Cl)c3)n2)c1 [GSK175726] | 32
